LMP1 NFkB inh: Epstein-Barr LMP1 NF-kappaB reporter inhibition | LMP1-induced NF-kappaB luciferase reporter cells, luminescence | inhibition, % at 12.5 µM | 350,000 tested, 0.69% active | AID 504558; in the data active = inhibition above about 41%; inconclusive = no clear call, values can overlap the other calls;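 note: 0% = neutral control wells and 100% = reference inhibitor control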
TWEAK-Fn14 inh: inhibitors of TWEAK-Fn14 interaction signaling | AID 1159606 | TWEAK-stimulated Fn14 reporter cells, luciferase luminescence, 8 h | inhibition, % at 10 µM | 360,000 tested, 2% active; in the data active = inhibition above about 50%
TROY signal inh: inhibitors of TROY-dependent NF-kB signaling. Q293 LMP1-TROYcd NF-kB luciferase reporter, 4 h. inhibition, % at 10 µM. 360,000 tested, 0.98% active. AID 1347056;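 active = compounds whose plate-normalised and pattern-corrected inhibition of the luciferase reporter signal at the single screening dose is 50% or more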
MITF TRPM1 inh: inhibitors of MITF-driven TRPM1 promoter in melanoma cells; AID 488899; SK-MEL-5 TRPM1 promoter luciferase, 24 h; inhibition, % at 12.5 µM; 330,000 tested, 0.83% active;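 active = mean inhibition across replicates of 60% or more, whatever share of single replicates reaches that level; inconclusive = some that reach 60%, reason not given; inactive = mean inhibition across replicates below 60%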
Peg3 promoter: reduces Peg3 promoter-driven luciferase expression in HeLa | HeLa PEG-Prom luciferase reporter, luminescence, overnight | inhibition, % at 20 µM | 360,000 tested, 1.7% active | AID 588405;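 active = inhibition of at least 50% at 20 µM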
HIF-2a inh: inhibitors of HIF-2a | 786-0 RCC cells HIF-2a reporter, luciferase luminescence, overnight | inhibition, % at 18.8 µM | 360,000 tested, 0.72% active | AID 624352;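 active = inhibition of the luminescence signal of 40% or more relative to plate controls, in a single-dose primary screen at 18.75 µM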
Active calls of the source: *; ? = inconclusive; · = not tested or not shown. A selection: hits, their analogues and other compounds. The true share with any hit is near 4%.

SMILES	LMP1 NFkB inh	TWEAK-Fn14 inh	TROY signal inh	MITF TRPM1 inh	Peg3 promoter	HIF-2a inh
Cc1ccc(C#N)c(SCc2ccccc2F)n1	·	-44	-35	·	-4	-17
COc1ccc(C2c3c(ncn(CCCO)c3=N)Oc3ccc4ccccc4c32)cc1 (stereo not given)	-3	-31	-8	26	82*	18
O=C(Cc1ccccc1)Nc1cccnc1	3	-9	21	8	1	1
CC(C)(C)c1cc(CCC(=O)NCC2CCCO2)cc(C(C)(C)C)c1O (stereo not given)	-3	5	-11	-20	7	0
CCOc1ccccc1Nc1nnc(SCc2nnc(-c3cc(OC)c(OC)c(OC)c3)o2)s1	8	32	-5	-9	65*	2
NC(Cc1ccc(F)cc1)c1csc(Nc2cc(NCc3ccco3)ncn2)n1 (stereo not given)	·	1	4	·	70*	14
Cc1cccc(NC(=O)c2cc3c(=O)n4ccccc4nc3n(CC(C)C)c2=N)c1	27	-57	-1	22	54*	-3
Cc1ccc(C2Nc3ccc4ccccc4c3C3=C2C(=O)CC(C)(C)C3)o1 (stereo not given)	-6	15	-68	-11	-101	-261
CNC(=O)c1nnsc1S(=O)c1ccc(Cl)cc1 (stereo not given)	8	63*	60*	?	103*	-18
CCOc1ncccc1C(=O)NNC(=O)c1cccc(S(=O)(=O)N2CCOCC2)c1	-4	97*	12	0	13	9
COc1ccc(-c2cc(=O)c3c(O)c(OC)c(O)cc3o2)cc1	-13	54*	3	·	-109	-257
CC/C(C)=N\Nc1nc(-c2cc3cc(OC)ccc3oc2=O)cs1	-19	-15	-21	-62	-220	-280
O=C(N=Nc1c(O)[nH]c2ccc(Br)cc12)c1cc(-c2cccc3ccccc23)n[nH]1	0	35	7	-2	55*	-37
CC(C)n1cnc2cc(NCc3ccccn3)ccc21	7	33	52*	-53	-149	-96
COC(=O)C1=C(C)N(Cc2ccccc2)C(=NCc2ccccc2)N[C@H]1c1cccc(F)c1	2	-1	-10	51	101*	6
CC(C)CNC(=O)COc1cccc(C(=O)NCc2ccccc2)c1	-18	4	-12	-9	14	6
Cc1cc2[nH]c(=O)c(=O)[nH]c2cc1S(=O)(=O)NC1CCCCC1C (stereo not given)	17	17	-10	-5	10	0
Cc1cc(C)cc(N(CCC#N)C(=O)CSc2ncnc3sccc23)c1	-5	-12	4	-9	13	-2
COc1ccc(C2NCCc3c2[nH]c2ccccc32)cc1CSc1nc2ccccc2s1 (stereo not given)	-17	-17	0	-3	92*	-18
CSc1ccc(COC(=O)c2cc([N+](=O)[O-])ccc2N2CCOCC2)cc1	10	17	13	67*	-10	39
CCN1C(=O)CC(C(C)C)N(C2CCCC2)c2nc(Nc3ccc(C(=O)NC4CCN(C)CC4)cc3OC)ncc21 (stereo not given)	-20	-14	-29	84*	66*	19
COc1cc(/C=C2\CCC(C3CCCC3)C2=O)cc(OC)c1OC (stereo not given)	0	-81	-55	-45	-71	-196
COc1cc(Cl)c(S(=O)(=O)NCc2cccnc2)cc1Cl	4	84*	54*	0	-1	0
Cc1cc(C(F)(F)F)nn1CC(=O)Nc1cccnc1	-1	66*	·	-7	2	-1
CC(=O)c1cccc(NC(=O)CSc2nc(C3CC3)nc3ccccc23)c1	7	58*	40	-2	21	29
SMILES	LMP1 NFkB inh	TWEAK-Fn14 inh	TROY signal inh	MITF TRPM1 inh	Peg3 promoter	HIF-2a inh
CC12CCC(O)CC1=CCC1C2CCC2(C)c3[nH]ncc3CC12 (stereo not given)	2	12	51*	10	26	-8
O=[N+]([O-])c1cc(Br)c(Nc2ccccc2)c([N+](=O)[O-])c1	-3	4	29	39	35	22
C=CCc1cccc(/C=N/NC(=O)C(=O)Nc2ccc(C)cc2)c1O	9	-38	-35	-10	-9	-33
CCNC(=O)c1c(NC(=O)c2cc(-c3cc(C)cc(C)c3O)n[nH]2)sc2c1CCCC2	0	-77	3	-7	21	11
Cc1cc(C)c2cc(C(=O)N3CCN(c4ncccc4C(F)(F)F)CC3)[nH]c2c1	-10	-18	3	14	25	6
O=C(Nc1ccc(S(=O)(=O)NC2=NCCCCC2)cc1)c1ccc(Cl)c([N+](=O)[O-])c1	0	12	14	18	-3	1
Cc1ccc(S(=O)(=O)N(CC(=O)Nc2ccc(C)cc2C)C(=O)N2CCN(C)CC2)cc1	2	-11	2	7	10	17
COc1ccc(NC(=O)CN(C)CC(=O)Nc2cccc(F)c2)cc1S(=O)(=O)N1CCCCC1	-1	-2	-3	13	21	19
CC(=O)Oc1ccc2c(=O)c(-c3nc4ccccc4s3)coc2c1	8	83*	53*	-6	-73	-35
Cc1ccc(C(=O)Nc2cccc(C(=O)O)c2)cc1S(=O)(=O)N1CCCCC1	44*	-15	-18	24	-205	-66
Cc1cccc(/C=N/NC(=O)c2ccc3c(c2)OCCO3)c1O	17	74*	29	39	1	-38
O=C(/C=C/c1cccc(C(F)(F)F)c1)NNC(=O)c1ccncc1	7	15	-3	-1	6	2
CCCN1C(C)C(C(=O)OCC)=CN(Cc2cccc(I)c2)S1(=O)=O (stereo not given)	-4	13	-2	-2	16	14
CCOC(=O)c1c(C)oc2c1C(=O)c1ccccc1C2=O	3	6	0	97*	33	-88
NC(=O)CSc1nnc2sc3ccccc3n12	1	85*	·	-3	8	6
Cc1ccc(/C=N/NC(=O)c2cc(-c3ccccc3)nc3ccccc23)o1	54*	0	-3	18	14	-19
O=C1CN(C(=O)/C=C/c2ccc(Br)cc2)CCN1	5	4	-6	-20	-32	-17
COc1ccc(-c2ocnc2C(=O)NCc2nn(-c3ccccc3)nc2C)cc1	23	50*	39	20	10	-30
CN1Cc2c(N3CCOCC3)nc3sc(C#N)c(N)c3c2CC1(C)C	-7	-26	-4	3	16	19
c1ccc(-c2noc(-c3ccncc3)n2)nc1	6	35	2	-10	-102	-136
COc1ccc(NC(=O)c2oc3ccccc3c2NC(=O)c2ccco2)cc1	16	55*	7	-19	-4	-80
Cc1ccc2nc(NC(=O)c3ccc(-c4nc5ccccc5s4)s3)sc2c1	-62	49	-10	13	-60	-28

Screens: PubChem, several laboratories
